The text below walks through data of PubChem BioAssay (NCATS).

Test [1] addresses Lysosomal acid glucosylceramidase (Homo sapiens) (UniProt P04062). Nature of the test: Glucocerebrosidase-p2 (AID 348; in the data active = potency below about 10 µM; note: potency is the fitted concentration of half-maximal effect). Particulars: purified GBA, blue fluorogenic substrate, 40 min. A digest of the protocol:
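Compounds titrated from 0.6 nM upwards against 0.2 nM enzyme in pH 5.9 citric acid/KH2PO4, taurocholate, tween-20; blue fluorogenic substrate 80 uM, 40 min room temperature, stopped and read Ex 365/Em 440 for AC50.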

Test [2] in a line: AP1 Signaling Pathway (AID 357).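 Note: ME-180 reporter cells stimulated with EGF at its EC50 level; % is set by controls: 0 for no effect and ±100 for the full control effect.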 Particulars: ME-180 AP-1-bla reporter, EGF-induced, beta-lactamase ratio, 5 h; at 7.69 µM (top of the series) unless noted. A digest of the protocol:
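First, ME-180 AP-1-bla cells were cultured overnight at 37 °C in low-serum Opti-MEM. Next, titrated compounds with EC50 EGF were incubated 5 hours. Finally, CCF4 was added for 2.5 hours and the 460/530 nm ratio recorded.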

Test [3] deals with Cytochrome P450 1A2 (Homo sapiens) (UniProt P05177). Description: p450-cyp1a2 (AID 410; calls by dose curve; note: potency is the fitted concentration of half-maximal effect;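 for activity change, negative = inhibition: -100% = full effect of reference inhibitor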). Particulars: recombinant CYP1A2, luciferin-ME demethylation, luminescence; series mostly up to 11.4 µM. A digest of the protocol: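 Human CYP1A2 (20nM) demethylated Luciferin-ME at its Km (100uM) in 100mM KPO4. After 10 min compound preincubation, NADPH regeneration ran the reaction 60 min at room temperature. Luciferin was read by luminescence, normalized to 57 uM furafylline.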
Chain of Cytochrome P450 1A2 (Homo sapiens) (P05177 whole entry, looked up): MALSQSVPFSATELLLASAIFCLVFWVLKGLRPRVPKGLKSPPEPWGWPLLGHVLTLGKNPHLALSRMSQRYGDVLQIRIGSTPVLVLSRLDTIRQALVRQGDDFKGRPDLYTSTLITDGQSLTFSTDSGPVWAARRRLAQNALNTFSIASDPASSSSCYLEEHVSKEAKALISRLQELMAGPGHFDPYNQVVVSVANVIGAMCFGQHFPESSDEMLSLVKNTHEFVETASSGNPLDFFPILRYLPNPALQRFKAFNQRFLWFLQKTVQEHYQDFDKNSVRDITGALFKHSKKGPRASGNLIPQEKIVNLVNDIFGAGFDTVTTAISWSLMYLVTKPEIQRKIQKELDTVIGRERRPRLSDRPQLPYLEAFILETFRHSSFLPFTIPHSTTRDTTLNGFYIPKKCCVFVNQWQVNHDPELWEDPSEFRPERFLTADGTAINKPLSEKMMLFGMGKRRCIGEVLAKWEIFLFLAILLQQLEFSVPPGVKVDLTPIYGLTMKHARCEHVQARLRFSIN

A short description of test [4]: NFAT Signaling Pathway (AID 444).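 Note: carbachol stimulus at about its EC50 of 1 µM final; % is set by controls: 0 for no effect and ±100 for the full control effect.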 The conditions noted are these: Jurkat NFAT-bla M1, carbachol, beta-lactamase ratio, 5 h; at 7.69 µM (top of the series) unless noted. The procedure, abridged:
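Jurkat cells carrying an NFAT-driven β-lactamase reporter and co-transfected muscarinic M1 receptor were treated with compound plus carbachol (1 uM final, an EC50 level) for 5 h at 37 °C. CCF4 loading followed for 1 h at RT; 460/530 nm ratio gave %activity.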

The nature of test [5]: Stat Signaling Pathway (AID 446).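 Note: ME-180 cervical cancer cells given 40 pM IL-6 alongside compound; SIE-controlled beta-lactamase reporter measured as 460/530 nm FRET emission ratio; % is set by controls: 0 for no effect and ±100 for the full control effect.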 The conditions noted are these: ME-180 SIE beta-lactamase reporter, IL-6 stimulated, 5 h; at 7.69 µM (top of the series) unless noted. A digest of the protocol:
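ME-180 cells carrying a SIE-driven beta-lactamase reporter are stimulated with 40 pM IL-6 for 5 h at 37C in the presence of compound. The 460/530 nm FRET substrate ratio is read after 2.5 h at RT. Data are normalised to 300 pM IL-6 and to 125 nM JAK inhibitor controls.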

In test [6] the target is Glucocorticoid receptor (Homo sapiens) (UniProt P04150). Description: GR-GFP Redistribution (AID 450;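 active = compounds whose dose series gives a full or clear partial fitted curve of increased nuclear translocation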; note: potency is the fitted concentration of half-maximal effect). The conditions noted are these: U2OS GR-GFP nuclear translocation, laser cytometry, 2 h.
Chain of Glucocorticoid receptor (Homo sapiens) (P04150 whole entry, looked up, the tested form may be a part): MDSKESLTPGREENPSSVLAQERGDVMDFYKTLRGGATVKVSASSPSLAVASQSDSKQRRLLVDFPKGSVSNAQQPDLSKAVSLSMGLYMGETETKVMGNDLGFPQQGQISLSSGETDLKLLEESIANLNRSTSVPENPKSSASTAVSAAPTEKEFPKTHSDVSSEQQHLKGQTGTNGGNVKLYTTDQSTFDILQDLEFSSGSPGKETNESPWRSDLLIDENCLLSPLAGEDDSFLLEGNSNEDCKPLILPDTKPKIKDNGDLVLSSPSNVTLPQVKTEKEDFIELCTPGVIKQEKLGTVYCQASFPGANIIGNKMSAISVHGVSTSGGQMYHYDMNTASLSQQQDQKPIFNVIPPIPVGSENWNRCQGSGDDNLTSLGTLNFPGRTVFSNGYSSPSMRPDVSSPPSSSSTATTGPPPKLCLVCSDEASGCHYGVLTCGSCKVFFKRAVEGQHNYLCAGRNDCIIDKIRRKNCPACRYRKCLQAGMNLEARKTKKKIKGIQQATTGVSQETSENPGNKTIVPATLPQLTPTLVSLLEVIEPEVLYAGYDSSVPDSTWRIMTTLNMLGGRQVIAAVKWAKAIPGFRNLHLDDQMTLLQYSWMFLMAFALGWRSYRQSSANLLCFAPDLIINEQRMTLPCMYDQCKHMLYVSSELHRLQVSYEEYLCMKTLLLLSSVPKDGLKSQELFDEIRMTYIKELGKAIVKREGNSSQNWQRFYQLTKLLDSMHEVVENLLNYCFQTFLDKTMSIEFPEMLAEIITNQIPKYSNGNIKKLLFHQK
Test [7] shares this target. Description: GR-EFC Redistribution (AID 451; calls by dose curve; note: potency is the fitted concentration of half-maximal effect). The conditions noted are these: CHO-K1 GR-EFC translocation, beta-gal luminescence, 2 h. The procedure, abridged: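 CHO-K1 cells stably expressing nuclear-localized β-gal enzyme acceptor and GR fused C-terminally to the enzyme donor fragment; ligand-driven nuclear translocation restores β-gal by complementation. Compounds titrated up to 46 uM final, 2 h at 37 °C; luminescence read.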

For test [8], the target named is Mitogen-activated protein kinase 10 (Mus musculus) (UniProt Q61831). Nature of the test: JNK3 AlphaScreen Assay (AID 530).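 Note: kinase came from lysate of stimulated human HepG2 cells; signal reports phosphorylation of biotinylated GST-cJun 1-79 at Ser73 with 10 µM ATP; % is set by controls: 0 for no effect and ±100 for the full control effect.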 The conditions noted are these: JNK3 lysate, c-Jun phosphorylation; series mostly up to 11.4 µM. A digest of the protocol:
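JNK3 came from HepG2 lysates pre-activated with IL-1beta and TNF-alpha and phosphorylated biotinylated GST-cJun (1-79) at 10 uM ATP, pH 7.6, room temperature. Compounds were titrated. AlphaScreen signal used anti-phospho-cJun (Ser73) antibody.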
For orientation: Alpha assays give light when donor and acceptor beads are brought close together.

Test [9] addresses 3',5'-cyclic-AMP phosphodiesterase 4B (Homo sapiens) (UniProt Q07343). Description: qHTS Assay for Inhibitors of PDE-IV (AID 607; active = well fitted activation curve with a large enough effect in the main read-out, with a control signal flat, not every such curve was filed as active; note: % of control where 0% means no effect). Particulars: HEK293 ACTOne CNG channel cells, membrane potential fluorescence; series mostly up to 22.9 µM. The procedure, abridged:
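HEK293 ACTOne cells with CNG channel (1000/well), endogenous PDE4; membrane potential dye, compounds up to 22.9 uM final. Fluorescence Ex 535/Em 590; RO 20-1724 (100 uM final) as reference.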
A general note: Quantitative high-throughput screening tests each substance at several concentrations.

Test [10] has as its target Cytochrome P450 2C9 (Homo sapiens) (UniProt P11712). Nature of the test: qHTS Assay for Inhibitors and Substrates of Cytochrome P450 2C9 (AID 883; active = well fitted curve in the direction sought with a large enough effect; an effect the other way counts as inactive or inconclusive; note: nearly all actives have a fitted effect of over 60% in size; note: potency is the fitted concentration of half-maximal effect). Particulars: recombinant CYP2C9, luciferin-H luminescence, 60 min; series mostly up to 11.4 µM. A digest of the protocol:
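A luminogenic readout tracked human CYP2C9 (10nM) converting deoxyluciferin (100uM, at KM) in 25mM KPO4 during 60 min at 37C with regenerated NADPH. Values normalized to 57uM sulphaphenazole as complete inhibition.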

Test [11] has as its target Cytochrome P450 2C19 (Homo sapiens) (UniProt P33261). Nature of the test: qHTS Assay for Inhibitors and Substrates of Cytochrome P450 2C19 (AID 899; active = well fitted curve in the direction sought with a large enough effect; an effect the other way counts as inactive or inconclusive; note: nearly all actives have a fitted effect of over 60% in size; note: potency is the fitted concentration of half-maximal effect). Particulars: recombinant CYP2C19, luciferin-H EGE luminescence; series mostly up to 11.4 µM. The procedure, abridged:
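NADPH-dependent conversion of Luciferin-H EGE (10uM, at KM) by 5nM enzyme in 50mM KPO4, 60 min at 37C following 10 min compound preincubation. Stopped with luciferin detection buffer; luminescence read after 20 min.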

Test [12] is described as follows: qHTS Assay for Identification of Small Molecule Agonists for Hypoxia Response Element Signaling Pathway (AID 914; active = well fitted activation curve with a large enough effect in the signal ratio, with a control signal flat, not every such curve was filed as active; the % refers to the signal ratio; note: % of control where 0% means no effect). Particulars: ME-180 (cervical carcinoma) HRE-bla reporter, beta-lactamase ratio, CoCl2, 17 h; activation: active compounds read high. The procedure, abridged: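 HRE-bla ME-180 cells, overnight plating in Opti-MEM with 0.5% dialyzed FBS; cpd titration + EC50 CoCl2, 17 h, 37 degrees Celsius; CCF4 2.5 h RT; 460/530 nm ratio; AC50.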

Test [13] addresses Cytochrome P450 3A4 (Homo sapiens) (UniProt P08684). Description: qHTS Assay for Activators of Cytochrome P450 3A4 (AID 885; active = well fitted curve in the direction sought with a large enough effect; an effect the other way counts as inactive or inconclusive; note: nearly all actives have a fitted effect of over 65% in size). The conditions noted are these: recombinant CYP3A4, Luciferin-PPXE luminescence, 60 min; series mostly up to 11.4 µM. A digest of the protocol: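 Human CYP3A4 (20 nM) with Luciferin-PPXE at 25 uM (its KM) in 200 mM KPO4; 10 min compound preincubation, then NADPH regeneration and 60 min reaction at RT. Luciferin read by luminescence; normalized to 57 uM ketoconazole full inhibition.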

For test [14] the target is unchanged. Nature of the test: qHTS Assay for Inhibitors and Substrates of Cytochrome P450 3A4 (AID 884; active = well fitted curve in the direction sought with a large enough effect; an effect the other way counts as inactive or inconclusive; note: % is set by controls: 0 for no effect and ±100 for the full control effect; nearly all actives have a fitted effect of over 50% in size). Particulars: recombinant CYP3A4, Luciferin-PPXE luminescence; series mostly up to 57.1 µM. A digest of the protocol: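 20 nM human CYP3A4 with 25 uM Luciferin-PPXE (at KM) in 200 mM KPO4, preincubated 10 min with compound; NADPH regeneration started a 60 min RT reaction. Luciferin detected by luminescence, normalized to 57 uM ketoconazole as full inhibition.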

In test [15] the target is Cytochrome P450 2D6 (Homo sapiens) (UniProt P10635). Nature of the test: qHTS Assay for Inhibitors and Substrates of Cytochrome P450 2D6 (AID 891; active = well fitted curve in the direction sought with a large enough effect; an effect the other way counts as inactive or inconclusive;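 note: luciferin methyl ether substrate demethylated by CYP2D6 with NADPH regeneration; % is set by controls: 0 for no effect and ±100 for the full control effect; nearly all actives have a fitted effect of over 60% in size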). The conditions noted are these: recombinant CYP2D6, luciferin-ME EGE luminescence; series mostly up to 11.4 µM. A digest of the protocol: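 Human CYP2D6 (5 nM) with 30 uM Luciferin-ME EGE (at Km) in 100 mM KPO4, compound preincubated 10 min, then NADPH regeneration system for 60 min at room temperature. Luciferin read by luminescence; normalized to 1.43 uM quinidine.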
Chain of Cytochrome P450 2D6 (Homo sapiens) (P10635 whole entry, looked up): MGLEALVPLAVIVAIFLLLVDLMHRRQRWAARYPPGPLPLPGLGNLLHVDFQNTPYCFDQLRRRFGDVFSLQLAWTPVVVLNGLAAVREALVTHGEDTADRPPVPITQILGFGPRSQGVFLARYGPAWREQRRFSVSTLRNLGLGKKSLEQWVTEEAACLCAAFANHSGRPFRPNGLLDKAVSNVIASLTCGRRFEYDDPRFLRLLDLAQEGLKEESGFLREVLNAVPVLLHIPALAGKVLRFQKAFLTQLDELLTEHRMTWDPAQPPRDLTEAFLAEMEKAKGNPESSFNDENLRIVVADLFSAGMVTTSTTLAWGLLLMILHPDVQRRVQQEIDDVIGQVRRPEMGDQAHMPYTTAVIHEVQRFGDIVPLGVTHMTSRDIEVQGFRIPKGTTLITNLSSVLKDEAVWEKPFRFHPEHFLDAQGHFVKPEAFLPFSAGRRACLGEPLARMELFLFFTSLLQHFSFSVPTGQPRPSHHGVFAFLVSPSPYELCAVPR

The structures appear in SMILES notation. Unmarked numbers belong to inactive results. Records with an inconclusive call do not appear. The source made the active and inactive calls. Unless noted, calls come from the whole dose curve; as a rule, active = well fitted curve in either direction with a large enough effect (not every such curve was filed as active); inconclusive = small, poorly fitted or top-dose-only effect, or another doubt; inactive = flat fitted curve, though single readings scatter.

Chain of Lysosomal acid glucosylceramidase (Homo sapiens) (P04062 whole entry, looked up): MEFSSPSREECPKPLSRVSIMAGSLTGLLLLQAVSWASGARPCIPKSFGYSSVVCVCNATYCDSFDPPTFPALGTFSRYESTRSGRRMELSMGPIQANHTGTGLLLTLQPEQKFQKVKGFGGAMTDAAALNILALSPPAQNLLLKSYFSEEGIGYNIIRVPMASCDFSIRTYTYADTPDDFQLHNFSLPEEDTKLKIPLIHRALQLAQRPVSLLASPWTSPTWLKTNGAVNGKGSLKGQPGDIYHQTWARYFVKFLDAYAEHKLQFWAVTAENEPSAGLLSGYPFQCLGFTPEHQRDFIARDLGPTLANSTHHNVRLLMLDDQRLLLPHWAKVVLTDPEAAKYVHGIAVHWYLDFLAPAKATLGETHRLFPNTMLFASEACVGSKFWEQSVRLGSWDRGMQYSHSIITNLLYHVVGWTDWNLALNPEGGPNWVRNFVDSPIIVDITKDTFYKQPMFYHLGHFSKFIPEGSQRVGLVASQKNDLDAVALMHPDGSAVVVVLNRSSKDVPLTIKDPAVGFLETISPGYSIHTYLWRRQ
Chain of Cytochrome P450 2C19 (Homo sapiens) (P33261 whole entry, looked up): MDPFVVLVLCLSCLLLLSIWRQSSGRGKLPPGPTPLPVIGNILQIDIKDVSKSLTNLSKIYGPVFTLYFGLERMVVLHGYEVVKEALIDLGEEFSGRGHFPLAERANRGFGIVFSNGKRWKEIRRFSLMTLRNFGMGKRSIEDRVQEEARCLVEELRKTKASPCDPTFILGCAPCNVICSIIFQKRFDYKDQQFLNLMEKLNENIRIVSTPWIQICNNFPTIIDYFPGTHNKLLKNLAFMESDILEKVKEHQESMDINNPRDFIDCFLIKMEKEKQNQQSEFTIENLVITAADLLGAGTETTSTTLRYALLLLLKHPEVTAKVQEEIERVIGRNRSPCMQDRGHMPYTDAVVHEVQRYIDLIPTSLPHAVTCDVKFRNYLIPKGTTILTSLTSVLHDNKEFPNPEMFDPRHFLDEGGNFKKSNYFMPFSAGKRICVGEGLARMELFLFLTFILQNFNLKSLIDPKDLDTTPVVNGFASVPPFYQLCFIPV
Chain of Cytochrome P450 2C9 (Homo sapiens) (P11712 whole entry, looked up): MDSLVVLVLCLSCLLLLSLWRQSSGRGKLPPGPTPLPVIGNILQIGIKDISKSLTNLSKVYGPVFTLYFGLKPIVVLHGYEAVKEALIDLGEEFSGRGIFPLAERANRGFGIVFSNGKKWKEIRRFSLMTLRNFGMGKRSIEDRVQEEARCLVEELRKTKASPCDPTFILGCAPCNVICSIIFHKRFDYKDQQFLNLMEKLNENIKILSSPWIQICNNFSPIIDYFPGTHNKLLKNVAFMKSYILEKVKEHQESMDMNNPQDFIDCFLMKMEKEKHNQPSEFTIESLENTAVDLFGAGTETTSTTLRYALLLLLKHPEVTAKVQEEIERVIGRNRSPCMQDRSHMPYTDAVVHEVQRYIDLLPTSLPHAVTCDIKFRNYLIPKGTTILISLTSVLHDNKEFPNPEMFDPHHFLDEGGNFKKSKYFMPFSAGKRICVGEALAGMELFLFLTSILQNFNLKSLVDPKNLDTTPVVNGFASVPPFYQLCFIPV
Chain of 3',5'-cyclic-AMP phosphodiesterase 4B (Homo sapiens) (Q07343 whole entry, looked up): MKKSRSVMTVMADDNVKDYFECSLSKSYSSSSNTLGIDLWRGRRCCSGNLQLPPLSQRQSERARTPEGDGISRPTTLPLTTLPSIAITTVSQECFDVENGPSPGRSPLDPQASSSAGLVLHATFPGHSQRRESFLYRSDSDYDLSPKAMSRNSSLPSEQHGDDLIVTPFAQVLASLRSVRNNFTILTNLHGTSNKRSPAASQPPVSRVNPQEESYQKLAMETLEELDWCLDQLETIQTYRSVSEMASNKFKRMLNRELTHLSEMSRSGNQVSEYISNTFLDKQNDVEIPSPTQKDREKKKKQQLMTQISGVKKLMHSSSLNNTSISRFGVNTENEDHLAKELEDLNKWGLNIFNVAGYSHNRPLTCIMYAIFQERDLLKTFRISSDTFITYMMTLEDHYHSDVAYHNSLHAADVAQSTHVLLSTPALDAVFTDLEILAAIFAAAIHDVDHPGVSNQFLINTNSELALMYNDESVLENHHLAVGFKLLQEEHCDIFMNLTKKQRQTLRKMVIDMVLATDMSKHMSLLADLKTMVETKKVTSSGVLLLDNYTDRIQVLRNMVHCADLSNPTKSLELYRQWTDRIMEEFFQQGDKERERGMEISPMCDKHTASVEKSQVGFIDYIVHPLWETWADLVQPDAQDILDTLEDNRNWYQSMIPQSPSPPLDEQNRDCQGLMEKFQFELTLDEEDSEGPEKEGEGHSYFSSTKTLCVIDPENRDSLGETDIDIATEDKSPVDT
Chain of Cytochrome P450 3A4 (Homo sapiens) (P08684 whole entry, looked up): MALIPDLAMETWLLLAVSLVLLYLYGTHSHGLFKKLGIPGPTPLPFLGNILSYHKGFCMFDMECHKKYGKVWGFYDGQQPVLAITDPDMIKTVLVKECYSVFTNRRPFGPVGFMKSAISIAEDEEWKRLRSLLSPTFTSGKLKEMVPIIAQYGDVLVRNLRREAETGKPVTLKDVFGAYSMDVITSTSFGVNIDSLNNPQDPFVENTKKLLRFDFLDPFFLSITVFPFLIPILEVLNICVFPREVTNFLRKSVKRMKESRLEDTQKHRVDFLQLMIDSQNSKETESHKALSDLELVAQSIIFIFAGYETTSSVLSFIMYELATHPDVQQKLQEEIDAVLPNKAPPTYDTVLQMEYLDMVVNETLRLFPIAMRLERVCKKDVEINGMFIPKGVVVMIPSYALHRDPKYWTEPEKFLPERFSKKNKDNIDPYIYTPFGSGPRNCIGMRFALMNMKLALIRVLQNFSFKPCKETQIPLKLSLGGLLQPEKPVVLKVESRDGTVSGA

Take `CCCCSCc1nc2nc(Cl)c(Cl)nc2[nH]1`: the Potency was above 11.4 µM in [1]; 3.16 µM (active) in test [3]; above 46 µM in test [6]; above 9.22 µM in [7]; 0.501 µM (active) in test [10]; 2 µM (active) in test [11]. The activity change, negative = inhibition was -2.19% in [2] and -24.8% in test [4]. In test [5], the activity, negative = inhibition was -21.2%. The Potency result in test [8] and in test [9] was “inactive” each time.
As for `N#C/C(=C\Nc1ccccn1)C(=O)c1ccco1`, the Potency is above 11.4 µM in [1], above 46 µM in test [6], above 9.22 µM in [7] and 3.16 µM (active) in test [10]. Besides, the activity change, negative = inhibition is 2.96% in [2] and 2.59% in [4]. Further, the Potency entry in test [3], in test [8] and in test [9] was “inactive” each time. The activity, negative = inhibition in test [5] was 3.37%. In [12], the activation is -12.2%.
On to `CC1=C/C(=N/O)C([C@H]2C=C(C)CC(C)(C)[C@@H]2O)C(C)(C)C1` (stereo not given in full), for which the Potency in test [1] is above 11.4 µM; in test [6] it was above 46 µM; in test [7] it was above 9.22 µM; in test [10] it was 2.51 µM (active); in test [11], 1.58 µM (active). Besides, the activity change, negative = inhibition in test [2] was -3.8%; in test [4], -18%. Further, the Potency result in [3], in [8] and in test [9] was “inactive” each time. Besides, the activity, negative = inhibition in test [5] was 0.535%.
Take `COc1ccc([C@@H](Nc2ccccn2)c2cc(C(C)(C)C)cc(C(C)(C)C)c2O)cc1`: the Potency was above 11.4 µM in test [1]; above 46 µM in [6]; above 9.22 µM in test [7]; 2.51 µM (active) in test [10]; 2.51 µM (active) in test [11]. The activity change, negative = inhibition in test [2] was -15.8%; in test [3], 1.2% [at 2.29 µM]; in [4] it was -8.5%. The activity, negative = inhibition in test [5] is -15.2%. The Potency entry in test [8], in test [9] and in test [13] was “inactive” each time. Moreover, the activation in test [12] is 3.06%.
On to `C[C@H]1[C@H](O)[C@@H](C)C=CC=CC=CC=CC=CC=CC=C[C@H](O[C@@H]2O[C@@H](C)[C@H](O)[C@@H](N)[C@@H]2O)C[C@@H]2O[C@](O)(C[C@@H](O)C[C@@H](O)[C@@H](O)CC[C@@H](O)C[C@@H](O)CC(=O)O[C@H]1C)C[C@H](O)[C@H]2C(=O)O`, for which the Potency was above 11.4 µM in test [1], above 46 µM in test [6] and above 9.22 µM in test [7]. The activity change, negative = inhibition in test [2] is -7.91%; in [4] it was -0.0379%; in test [14], -24.7% [at 11.4 µM]. Also, the Potency result in test [3], in test [8], in test [9], in [10], in [15] and in [11] was “inactive” each time. Moreover, the activity, negative = inhibition in test [5] was 6.85%.
For the compound `O=C(O)c1c(Cl)c(Cl)c(Cl)c(Cl)c1C(=O)Nc1ccc2cn[nH]c2c1`, the Potency was above 11.4 µM in test [1]; 0.2 µM (active) in test [3]; above 46 µM in test [6]; above 9.22 µM in test [7]; 0.0794 µM (active) in test [10]. In addition, the results for the activity change, negative = inhibition in test [2] and in test [4] were 1.63% and 4.49%, respectively. The activity, negative = inhibition in test [5] is 20.7%. The Potency entry in test [8], in test [9] and in test [13] was “inactive” in each case.
